Compound activity as filed in PubChem BioAssay.
The list is not random: actives were taken first. Their share in the collection is about 1.2%.
ERG Ets-DNA blk – ERG Ets/DNA interaction inhibition; fluorescence polarization, His-ERG Ets domain / labelled DNA; AID 624246; Potency, µM (series often up to 76.9 µM), for inactives: at the highest dose FP activity, negative = inhibition, most hits filed as inhibitors; P11308; 0.028% of 370,000 active; active = well fitted inhibition curve with a large enough effect in the polarisation, with a control signal flat; inconclusive = small, poorly fitted or top-dose-only effect, or effect the other way, or a change in a side signal; inactive = no such curve, though single readings can be large or run the other way; the % refers to the polarisation;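 also: polarization taken with two DNA probes labelled with fluorescein and Texas red; % of control where 0% means no effect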
Target sequence (P11308 whole entry, looked up, the tested form may be a part): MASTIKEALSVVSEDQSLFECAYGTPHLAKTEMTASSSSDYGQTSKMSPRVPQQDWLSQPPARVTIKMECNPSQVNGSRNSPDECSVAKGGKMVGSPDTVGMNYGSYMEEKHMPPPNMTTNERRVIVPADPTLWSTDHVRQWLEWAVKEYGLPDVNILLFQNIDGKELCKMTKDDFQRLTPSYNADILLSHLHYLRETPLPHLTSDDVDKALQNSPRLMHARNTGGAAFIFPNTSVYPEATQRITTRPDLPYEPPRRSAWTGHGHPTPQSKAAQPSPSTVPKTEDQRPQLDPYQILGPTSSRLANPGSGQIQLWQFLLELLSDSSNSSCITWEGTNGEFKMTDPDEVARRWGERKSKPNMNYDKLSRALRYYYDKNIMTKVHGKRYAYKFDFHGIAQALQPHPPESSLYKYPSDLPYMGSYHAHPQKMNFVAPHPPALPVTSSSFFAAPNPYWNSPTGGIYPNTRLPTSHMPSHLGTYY
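His-tagged ERG Ets domain (1 uM in the protein solution; 300mM KCl, 50mM Tris-HCl, 1mM EDTA, 1mM DTT, pH 7.5) received compound, then a probe mix of 5 nM fluorescein-DNA and 100nM Texas-615-DNA. Fluorescence polarization was read for both dyes.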
Anesthetic bind – binds horse apoferritin like a general anesthetic. P02791. apoferritin/1-aminoanthracene competitive binding, fluorescence. Potency, µM (top dose mostly 77.5 µM), without a hit: top-dose activity change, negative = displacement, hits mostly inhibitors. 0.074% of 350,000 active. AID 485281; also: % is scaled to controls: 0 for no effect and ±100 for the full control effect; nearly all actives have a fitted effect of over 20% in size
Target sequence (P02791 2-175 limits assumed): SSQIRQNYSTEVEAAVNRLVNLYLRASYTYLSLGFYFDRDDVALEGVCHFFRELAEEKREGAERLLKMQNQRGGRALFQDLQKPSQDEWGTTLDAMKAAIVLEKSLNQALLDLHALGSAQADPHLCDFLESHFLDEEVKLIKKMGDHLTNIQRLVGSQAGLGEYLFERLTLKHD
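Horse-spleen apoferritin (10 uM) in 50% saturated 1-aminoanthracene in PBS was incubated 10 min at room temperature with compound. Fluorescence (ex 380, em 535 nm) was normalized to free and bound 1-AMA, with concentration-response fitted by a four-parameter Hill equation.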
RGS12 GoLoco inh – blocks human Gai1 binding to RGS12 GoLoco peptide, red readout; 0.44% of 230,000 active; P63096; Potency, µM (series often up to 61.6 µM), inactives show at the top dose activity, negative = inhibition, hits mostly inhibitors; Gai1:RGS12 GoLoco peptide FP, rhodamine, 10 min; active = well fitted inhibition curve with a large enough effect, not every such curve was filed as active; inactive = no such curve, though single readings can be large or run the other way; also: % is scaled to controls: 0 for no effect and ±100 for the full control effect; nearly all actives have a fitted effect of over 30% in size
BRCA1 expr up – BRCA1 expression activation; MCF7-BRCA1-FFLuc reporter, luminescence, 48 h; response scale: scaled: vehicle 0%, 10 µM genistein 100%; Potency, µM (highest dose often 46.1 µM), without a hit: at the highest dose activation, most hits filed as activators; 1.1% of 380,000 active; AID 624202; also: nearly all actives have a fitted effect of over 80% in size
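MCF7 cells carrying a BRCA1-firefly luciferase reporter (2000 cells/well, phenol-red free MEM) were attached for 2 h at 37 °C, then given compounds for 48 h. Luminescence was read 15 min after luciferase reagent; activity normalized to genistein (10 microM) and DMSO.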
* = called active by the depositor; ? = inconclusive; . = no result shown; ! = not confirmed by another sample; [ ] = dose if it differs, or a comment. Unless noted, calls follow the shape of the dose curve; as a rule, active = well fitted curve in the direction sought with a large enough effect; inconclusive = small, poorly fitted or top-dose-only effect, or another doubt; inactive = no such curve, though single readings can be large; an effect the other way counts as inactive or inconclusive. Potency is read from the fitted curve at half-maximal effect.

SMILES | ERG Ets-DNA blk | Anesthetic bind | RGS12 GoLoco inh | BRCA1 expr up
O=C(Nc1ccc(Cl)cc1Cl)c1cnn2c1NC(=C1CC1)C=C2C(F)F | . | . | . | 1.8%
CCc1n[nH]c(=S)n1/N=C/c1ccc2c(c1)OCO2 | -0.3% | ? | -6.3% | -0.6%
COc1ccc(/C=N/N=C2/NC(=O)CC(C(=O)O)S2)cc1 (stereo not given) | -4.8% | -0.6% | 8.6% | -9.0%
C=CC1CN2CCC1C[C@H]2C(O)c1ccnc2ccc(OC)cc12 (stereo not given in full) | . | -4.7% | 8.2% | .
COc1cc(CNCc2ccccn2)ccc1OCc1ccc(Cl)c(Cl)c1 | -1.7% | ? | 10.2% | 20µM*
c1ccc(-c2cnnc(-c3ccccn3)n2)cc1 | -3.1% | . | . | 4.47µM*
O=C(O)[C@H](C1NCCS1)N1C(=O)c2ccccc2C1=O (stereo not given in full) | . | . | 0.6%[14.2 µM] | .
COC(=O)[C@H](Cc1ccccc1)NC(=O)O[C@@H]1C(=O)c2ccc(OC)cc2O[C@H]1c1cccc(C(F)(F)F)c1 | . | . | -3.5% | .
CN1c2ccccc2N(C)C1(C)c1ccccc1 | -3.5% | -6.2% | 1.26µM* | -99.3%
Cc1cc(C)c2c(=O)n(CC(=O)N3CCC(N4CCCCC4)CC3)sc2n1 | 8.2% | -14.1% | -49.9% | -47.4%
COc1ccc(-c2cc(-c3cc(F)ccc3O)[nH]n2)cc1OC | -0.8% | -9.7% | 8.9% | 10µM*
COc1cc(SSc2cc(OC)cc([N+](=O)[O-])c2N)c(N)c([N+](=O)[O-])c1 | -0.3% | -17.6% | 10µM* | -41.7%
CC(=O)c1c(C)[nH]c2ccc(OCC(O)CNCCc3ccccc3)cc12 (stereo not given) | . | . | . | 9.3%
Cn1cnc2cc(NCc3ccccc3Cl)ccc21 | 2.1% | -12.7% | . | 7.94µM*
Cc1cc(C)n(CCN(C)C(=O)CCc2nnc(CCC3CCCCC3)o2)n1 | -4.6% | -16.9% | 8.6% | 11.2µM*
O=[N+]([O-])c1ccc(N2CCN(C(=S)c3cccc([N+](=O)[O-])c3)CC2)cc1 | -4.2% | -3.6% | 12.6µM* | 9.0%
O=C(NCc1ccccc1)c1cc(-c2ccco2)on1 | 12.0% | 3.2% | 1.7% | 11.2µM*
CCOc1cccc(C(=O)NC(=S)Nc2ccccc2)c1 | -6.9% | -11.6% | -0.3% | 11.2µM*
O=C(Cn1nnc2c(cnn2-c2ccc(F)cc2)c1=O)OC1CCCCC1 | -1.2% | 12.6µM* | -4.0% | 0.0%
CC1(C)CCC(=O)N[C@H]1CC(=O)C[C@H]1NC(=O)CCC1(C)C | . | . | 8.6%[14.2 µM] | .
CN(C)c1cc(N2CCOCC2)nc(C#N)n1 | . | . | . | 0.0%
Cc1sc2nc(SCc3nc(-c4ccccc4)no3)n(-c3ccccc3)c(=O)c2c1C | -8.4% | -0.8% | 10µM* | 14.7%
O=c1c2ccccc2oc2ncccc12 | -2.8% | -16.1% | 22.2% | 12.6µM*
O=C1C=CC2=C3c4cc(O)c(O)cc4C[C@]3(O)COC2=C1 | . | 36.2% | 0.251µM* | .
Cc1cccc2cc3ccc4ccccc4c3cc12 | . | . | 11.8%[14.2 µM] | .
SMILES | ERG Ets-DNA blk | Anesthetic bind | RGS12 GoLoco inh | BRCA1 expr up
O=C(Nc1ncc(Cl)cn1)c1cccs1 | -7.1% | -5.8% | 1.5% | 12.6µM*
CCn1c(CSc2nnc(-c3ccncc3)n2CCOC)nc2cc(C(=O)O)ccc21 | 5.01µM* | -0.8% | 11.2µM* | -5.8%
CCCCc1ccc(NC(=O)COC(=O)c2ccccc2OCC(=O)Nc2ccc(Br)cc2)cc1 | . | . | . | 0.0%
Cc1cc(Nc2cccc(Cl)c2)nc2ccc(NC(=O)COc3ccc(Cl)cc3)cc12 | 1.1% | 242.7% | . | -39.5%
O=C(Nc1nc(-c2ccc3c(c2)OCCO3)cs1)c1ccc(Br)o1 | . | . | . | 4.8%
CC(=O)Nc1ccc(C=CC=Cc2cccc([N+](=O)[O-])c2)cc1 | -4.9% | . | . | 5.01µM*
COc1ccc(OC)c(N=c2oc3cc(O)ccc3cc2C(N)=O)c1 | -1.9% | 119.3% | 17.8µM* | 45.7%
COc1cccc(-c2ccc(SCc3ccccn3)nn2)c1 | 4.6% | -21.1% | 5.5% | 5.01µM*
CC1Oc2ccccc2C=C1/C=N/NC(=O)c1ccccc1 (stereo not given) | -3.7% | 39.0% | 8.1% | 3.16µM*
Cc1ccc(C(=O)Nc2ccc(N3CCOCC3)cc2)cc1 | . | -15.5% | . | 8.91µM*
COc1ccc(NC(=O)c2ccc(Br)o2)cc1 | -7.9% | -5.4%[110 µM] | 7.9%[88.7 µM] | ?
COc1cccc2c(=O)c(C(=O)NCCc3ccccc3)c[nH]c12 | -2.7% | . | . | 10µM*
Cc1ccc(NC(=O)CSc2nccn2Cc2ccco2)cc1 | 7.7% | -9.3% | . | 10µM*
Cc1sc(NC(=O)/C=C/c2ccco2)c(C(=O)O)c1C | 0.2% | -3.2% | 5.4% | 2.24µM*
O=C(C[n+]1ccncc1)c1ccc2ccccc2c1 | . | . | . | -3.4%
COc1ccc(C(=O)Nc2nnc([C@@H]3C[C@H](O)[C@@H](CO)O3)s2)cc1 | . | . | . | 15.7%
CCOC(=O)/C(C#N)=C/Nc1ccccc1OC | 8.8% | 77.9% | -2.0% | 2.24µM*
CCOc1ccc(/C=C2/SC(=O)NC2=S)cc1 | 11.6% | -10.7% | 14.5% | 67.9%
CCc1ccc(/C=N/N2CCN(c3ccccn3)CC2)cc1 | 2.4% | -9.9% | 7.4% | 12.6µM*
Cc1cc(NC(=O)NC(=O)c2cccc(OC(F)(F)C(F)F)c2)n[nH]1 | -0.9% | -2.9% | 9.3% | 70.8%
Cn1cccc1C(=O)NCCc1ccc(Cl)cc1 | 6.4% | ? | . | 7.08µM*
COc1cc(C=O)ccc1OCCCOc1ccccc1[N+](=O)[O-] | -4.2% | -10.1% | 5.3% | 7.08µM*
COC(=O)CNc1c(-c2ccccn2)nc2ccc(Br)cn12 | -3.3% | -10.0% | 19.8% | 4.47µM*
CCCOc1ccc(-c2nonc2NC(=O)c2oc3ccc(Cl)cc3c2C)cc1OCCC | 3.7% | -1.0% | . | .
C[C@@H]1COC(=O)O1 | . | -0.7% | . | .
CC(=O)NC(Cc1ccc(O)cc1)C(=O)NCC(N)C(=O)c1ccccc1 (stereo not given) | . | . | . | 28.8%
CCOc1ccc2cc(-c3nnc(Nc4ccc(C)cc4)s3)c(=O)oc2c1 | -1.8% | -0.2% | . | .
CCOC(=O)c1cccc(NC(=O)c2cncc(Br)c2)c1 | 6.7% | -14.5% | -3.2% | ?
Cc1csc(NC(=O)c2ccncc2)n1 | -8.3% | -3.7% | 26.4% | -20.4%
O=C(NCCc1c[nH]c2ccccc12)c1ccc(Cl)cc1 | 6.4% | -13.3% | . | 3.55µM*
